The whole screen tested about 310,000 compounds, of which about 14,000 (4.5%) showed an effect of 50% or more. The effect is printed as a negative number. This excerpt belongs to a sample that is enriched for strong results.
biological target: human ether-à-go-go-related gene (hERG) potassium channel (human, UniProt Q12809); assay: primary screen, population patch clamp on CHO cells stably expressing hERG; higher = less effect of the substance
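Further: peak tail current of the secondary pulse compared with the same well before compound.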

Chain of human ether-à-go-go-related gene (hERG) potassium channel (Q12809 whole entry, looked up): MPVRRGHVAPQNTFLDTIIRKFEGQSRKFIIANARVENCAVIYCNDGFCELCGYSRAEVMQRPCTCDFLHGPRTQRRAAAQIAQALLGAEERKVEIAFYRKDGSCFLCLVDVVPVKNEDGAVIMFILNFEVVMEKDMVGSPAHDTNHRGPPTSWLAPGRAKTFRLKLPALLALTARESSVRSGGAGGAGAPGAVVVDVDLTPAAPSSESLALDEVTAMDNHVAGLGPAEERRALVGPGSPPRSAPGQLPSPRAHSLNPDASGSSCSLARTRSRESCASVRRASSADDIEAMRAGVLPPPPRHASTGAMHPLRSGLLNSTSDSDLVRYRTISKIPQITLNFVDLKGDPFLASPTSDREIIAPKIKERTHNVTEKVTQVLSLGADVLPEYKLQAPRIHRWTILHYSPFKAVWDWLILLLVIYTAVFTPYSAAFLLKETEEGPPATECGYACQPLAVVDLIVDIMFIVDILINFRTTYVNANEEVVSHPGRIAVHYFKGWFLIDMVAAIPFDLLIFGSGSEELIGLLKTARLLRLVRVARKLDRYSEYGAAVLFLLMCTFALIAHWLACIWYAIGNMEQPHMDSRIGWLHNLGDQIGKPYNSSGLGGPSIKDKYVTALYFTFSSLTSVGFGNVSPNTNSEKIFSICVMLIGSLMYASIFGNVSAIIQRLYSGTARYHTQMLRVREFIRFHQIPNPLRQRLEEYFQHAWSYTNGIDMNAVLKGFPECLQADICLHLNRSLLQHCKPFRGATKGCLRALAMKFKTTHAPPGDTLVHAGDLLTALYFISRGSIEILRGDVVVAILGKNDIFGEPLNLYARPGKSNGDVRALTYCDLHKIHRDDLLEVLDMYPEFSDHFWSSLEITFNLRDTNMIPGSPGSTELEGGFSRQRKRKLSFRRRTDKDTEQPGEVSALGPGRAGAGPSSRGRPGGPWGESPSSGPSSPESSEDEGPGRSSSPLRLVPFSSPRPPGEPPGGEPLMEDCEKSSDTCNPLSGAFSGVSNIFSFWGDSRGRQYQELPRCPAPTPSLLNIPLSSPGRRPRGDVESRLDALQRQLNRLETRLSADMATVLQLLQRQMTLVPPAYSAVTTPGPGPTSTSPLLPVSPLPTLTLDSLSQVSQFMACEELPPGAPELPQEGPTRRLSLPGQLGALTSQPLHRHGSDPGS

Structure (SMILES)	hERG current change (%, negative = inhibition) at 10uM [%]
COc1ccc(Cl)cc1N/C(N)=N/c1nc(C)cc(C)n1	-84.2
Cc1c(Br)c([N+](=O)[O-])nn1CC(=O)N1CCN(C23CC4CC(CC(C4)C2)C3)CC1	-38.1
CCn1c(CNC(=O)c2ccc3c(c2)OCO3)nnc1SCC(=O)Nc1ccccc1F	-6.31
CCOC(=O)CC(C)(C)/C(C)=N/Nc1ccc([N+](=O)[O-])cc1[N+](=O)[O-]	-24.5
CN(C)c1nc(N2CCN(c3ccccc3)CC2)c(C#N)c(=O)o1	-16.9
O=C(OCc1ccc([N+](=O)[O-])cc1)c1cc(S(=O)(=O)N2CCCCC2)ccc1N1CCOCC1	-75.9
CCCOc1ccc(-c2nc(N3CCN(C)CC3)c3ccccc3n2)cc1	-21.6
CCC(CC)NC(=O)COC(=O)c1ccc(OCC(=O)Nc2ccccc2OC)c(OC)c1	11.4
COc1cc(-c2nn3c(COc4ccccc4)nnc3s2)cc(OC)c1OC	14.8
O=C(N/C(=C/c1ccc(Br)cc1)C(=O)N1CCOCC1)c1cccs1	-5.65
CC(NCc1ccc(S(N)(=O)=O)cc1)C(=O)Nc1ccc([N+](=O)[O-])cc1Cl (centres unmarked)	-50.5
Cc1nnc(SCC(=O)Nc2ccc(N3CCOCC3)cc2)o1	10.3
CCSc1ccccc1C(=O)N1CCN(c2ccccc2F)CC1	17.6
COc1ccc(S(=O)(=O)NCc2ccncc2)cc1NC(=O)c1ccccc1	-34.7
c1ccc(-c2cc3c(nn2)CCc2nonc2-3)cc1	0.384
O=C(O)CCSc1nnc(SCC(=O)NCC(F)(F)F)s1	7.55
O=C(Nc1ccc(Oc2ccccc2)nc1)C1CCCCN1Cc1ccc(O)cc1 (centres unmarked)	-25.2
CCN(CC)c1ccc(NC(=O)COC(=O)COc2ccccc2[N+](=O)[O-])cc1	3.42
O=C(NCc1ccco1)c1ccc(Cn2c(=O)c3ccccc3n(Cc3ccc(Cl)cc3)c2=O)cc1	8.16
Cc1ccsc1-c1nc(CN2CCN(C)C(=O)[C@@H]2C)c(C)o1	-52.5
Cc1csc(Nc2ccccc2C(F)(F)F)n1	6.46
CN(CCc1ccccc1)c1ccc([N+](=O)[O-])cn1	2.08
COc1ccc(N(CC(=O)N2CCCCC2)S(=O)(=O)c2c(C)nn(C)c2C)cc1	4.36

Structure (SMILES)	hERG current change (%, negative = inhibition) at 10uM [%]
CCCOC(=O)c1ccc(NC(=O)CC(C)(C)C)cc1	-11.1
Cc1cccc(NC(=O)CN2C(=O)S/C(=C\c3ccccn3)C2=O)c1	30.2
CC1CCN(CCOc2ccc(C(=O)c3ccccc3)cc2)CC1.O=C(O)C(=O)O	-47.5
CC1CCc2c(C(=O)NCc3ccco3)csc2C1 (centres unmarked)	-8.96
COc1ccccc1CNC(=O)c1cccc(N(C)C)c1	-2.52
Brc1ccc2nc(-c3cccs3)c(NCC3CCCO3)n2c1 (centres unmarked)	-52.6
COCC1CCN(C(=O)c2ccc3oc(Cc4ccccc4)nc3c2)C1 (centres unmarked)	-0.23
CCC1CCCCN1c1nc2c(C=O)c(C)nn2c2ccccc12 (centres unmarked)	-12
N#CCCn1c(=S)[nH]c2ccccc21	12.9
O=C(NC1CCN(Cc2ccccc2)CC1)c1ccc(Cl)cc1Cl	-75
COCCN(CC(=O)Nc1cccc(C)c1C)C(=O)c1ccc2ccccc2n1	-0.121
CCOC(=O)C1(CCCc2ccccc2)CCN(C(=O)CCOC)CC1	-46.8
NC(=O)COC(=O)c1c2c(nc3ccccc13)CCC2	9.85
Cc1nn(CC#N)c(=O)n1-c1ccccc1	8.38
Cn1c(=O)c2[nH]c(-c3ccccc3O)nc2n(C)c1=O	23
CCCCN(C)Cc1c(C)[nH]c2ccc(Cl)cc2c1=O	-55.3
O=C(NCc1cccs1)c1cc(-c2cccc(Cl)c2)on1	-16.1
Brc1cccc(-c2nnc3sc(CNC4CCCC4)cn23)c1	-16.2
COc1ccc(/C=N/N=C2\SC(CC(=O)O)C(=O)N2c2ccccc2)c(OC)c1 (centres unmarked)	4.13
Cc1ccccc1OCC(=O)NCCc1nc2ccccc2[nH]1	-9.27
Cc1cc(NCC2CCCCC2)nc2ccccc12	-42.7
COc1ccc(S(=O)(=O)N2CCN(c3ccc4nnc(-c5ccccc5)n4n3)CC2)cc1	-66.4
Cc1ccc(C(=O)N2CCC(C(=O)c3ccc(Cl)cc3)CC2)cc1	-68.4

Structure (SMILES)	hERG current change (%, negative = inhibition) at 10uM [%]
O=C(NC1CC2CCC(C1)N2Cc1ccccc1)c1ccccc1Br (centres unmarked)	-20.1
CCOC(=O)C(Sc1nnc2c3ccccc3n(CC)c2n1)C(=O)OCC	-28.7
CC(=O)Nc1ccc(S(=O)(=O)NCc2nnnn2-c2ccc(F)cc2)cc1	3.41
C/C(=N\OCC(=O)Nc1cc(C)cc(C)c1)c1ccc2c(c1)OCCO2	-13
CCc1nnc(NC(=O)CCC(=O)NC2CC2)s1	-50.5
CCOc1ccc(C(=O)OC2CC3CCC(C2)N3C)cc1.Cl (centres unmarked)	-30
COc1ccccc1CN1CCC(n2nccc2NC(=O)CCCc2ccccc2)CC1	-85.2
CCOC(=O)C1=C(C)N(c2ccc(Cl)cc2)C(=O)NC1c1cccc([N+](=O)[O-])c1 (centres unmarked)	-24.8
CC(C)CNc1nc(S(=O)(=O)c2ccccc2)c(Cl)s1	-11.5
O=C(Cn1nc(CNc2ccc(Cl)cc2)[n+]2c1CCCCC2)c1ccc(Br)cc1.[Br-]	-61.6
CC(=O)c1ccc(OCC(=O)N(C)CC(=O)Nc2ccc(N3CCOCC3)cc2)cc1	9.61
Cc1cccc(CCNC(=O)CCS(=O)(=O)c2ccc(Br)cc2)c1	8.8
CCc1nc(C)c(C#N)c2cc(OC)c(OC)cc12	1.21
O=C(CN1CCN(Cc2ccc3c(c2)OCO3)CC1)Nc1ccc(F)cc1	-81.7
Cc1cccc(N2CCN(Cc3ccc4c(c3)OCO4)CC2)c1C	3.83
CN(C)c1ccc(-c2cccc(C3CC=CC4C3C(=O)N(Cc3ccccc3)C4c3ccc4ccccc4c3)c2)cc1 (centres unmarked)	17.5
Cc1ccc(CN2CCN(/N=C\C=C\c3ccccc3)CC2)cc1	-72.2
O=S(=O)(c1ccccc1)c1nc(-c2ccccc2)oc1NCc1cccnc1	8.28
CN(C)CCC(O)(c1ccccc1)c1ccccc1.Cl	-20.2
COc1ccc(-n2c(SCC(=O)Nc3nccs3)nc3c(c2=O)SC(C)C3)cc1 (centres unmarked)	-13.5
CSCC(=O)N1CCCC(CNC(=O)c2ccc(-c3ccccc3)cc2)C1 (centres unmarked)	-28.5
Cc1nc2sc(C(c3ccc(F)cc3)N3CCOCC3)c(O)n2n1 (centres unmarked)	9.62
Nc1ccc2nc3c(c(Cl)c2c1)CCCC3	-22.7

Structure (SMILES)	hERG current change (%, negative = inhibition) at 10uM [%]
Cc1ccccc1-[n+]1c(-c2ccccc2)cc(-c2ccccc2)cc1-c1ccccc1.[O-][Cl+3]([O-])([O-])[O-]	-76.3
Br.COC(=O)CN1C(C)=Nc2ccc(Br)cc2C1c1ccccc1 (centres unmarked)	-49.1
Cc1ccc(N2C(=O)NC(=O)/C(=C\c3ccoc3)C2=O)cc1	22
Cl.O=C(O)c1cc(S(=O)(=O)N2CCN(C(c3ccccc3)c3ccccc3)CC2)ccc1Cl	14.7
COc1ccc(N2C(=O)C(CN3CCN(C)CC3)C2c2ccccc2)cc1 (centres unmarked)	-16
CCC(=O)c1ccc(OCC(=O)OCC(=O)N2CCc3ccccc3C2)cc1	-24.8
CC(C)(C)c1ccccc1OCC(O)CN1CCN(c2ccccn2)CC1.Cl (centres unmarked)	-48.8
O=C(COc1cccc(C(F)(F)F)c1)Nc1cccnc1	4.03
CC(C)n1nnc2ccccc2c1=O	10
Cc1nn(-c2cc(N3CCCCCC3)ccc2[N+](=O)[O-])c(=O)c2ccccc12	6.02
O=C(NCc1ccco1)c1ccc(Cn2cc([N+](=O)[O-])cn2)o1	-10.3
Cc1ccc(CNC(=O)c2cc3c(=O)n4ccccc4nc3n(CC3CCCO3)c2=N)cc1 (centres unmarked)	-81.3
c1ccc2c(N3CCCC3)nc(-c3ccncc3)nc2c1	-56.9
CCN1CCN(Cc2nc3ccc([N+](=O)[O-])cc3c(=O)n2-c2ccccc2F)CC1	17.9
CCc1noc(C)c1C(=O)NNC(=O)c1ccccc1F	21
COc1cc(OC)c(NC(=O)CCNC(=O)Cn2ccc3ccccc3c2=O)cc1Cl	7.45
COc1ccc(CNC(=O)C(C#N)c2nc3ccccc3nc2N2CCCC2)cc1 (centres unmarked)	10.1
Cc1cc(C(=O)CSc2nc3ccccc3[nH]2)c(C)n1CC1CCCO1 (centres unmarked)	-12.5
O=C(Nc1ccccc1)/C(=C/c1ccc(F)cc1)NC(=O)c1ccco1	-2.63
COc1ccc(/C=N/NC(=O)CC(=O)NCc2cccnc2)c(OC)c1	4.71
CCCCCc1c(O)c2ccccc2[nH]c1=O	7.97
O=C(Nc1cccc([N+](=O)[O-])c1)C1COc2ccccc2O1 (centres unmarked)	-86.3
O=C(CSc1nc2ncc(Br)cc2[nH]1)c1cccc([N+](=O)[O-])c1	-45.7
